Assay outcomes deposited in PubChem by National Center for Advancing Translational Sciences (NCATS).
AT treatment – qHTS Assay for Identifying a Potential Treatment of Ataxia-Telangiectasia; hit rate 0.19% among 320,000; F2112 A-T fibroblasts, KAP-1 phosphorylation AlphaLISA; neocarzinostatin DNA damage 30 min before lysis; Potency, µM (top dose mostly 57.5 µM), inactives show at the top dose activation, most hits filed as activators; active = well fitted activation curve with a large enough effect; inconclusive = small, poorly fitted or top-dose-only effect; inactive = no such curve, though single readings can be large or run the other way; also: potency is read from the fitted curve at half-maximal effect; % of control where 0% means no effect; nearly all actives have a fitted effect of over 45% in size
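ATM-like activity read as KAP-1 phosphorylation via AlphaLISA donor/acceptor antibody pairs after lysis and 6 hr at 25C. Cells were ATM-null patient fibroblasts (F2112, hTERT), dosed 60 min, then exposed to the DSB inducer NCS for 30 min.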
TRPML1 blocker – qHTS for Inhibitors of the Human Mucolipin Transient Receptor Potential 1 (TRPML1). activity change, negative = inhibition, % (test concentration not listed). TRPML1-inducible cells, Ca2+ dye fluorescence, FDSS; hits give low values; inhibition of EC80 agonist-evoked calcium signal. Mucolipin-1 (Homo sapiens), Q9GZU1. hit rate 0.02% among 390,000; in the data active = activity change below about -50%; inconclusive = between about -30% and that limit;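 also: stimulus is agonist 54-4 at its EC80 concentration; % is scaled to controls: 0 for no effect and ±100 for the full control effect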
Target sequence (Q9GZU1 whole entry, looked up): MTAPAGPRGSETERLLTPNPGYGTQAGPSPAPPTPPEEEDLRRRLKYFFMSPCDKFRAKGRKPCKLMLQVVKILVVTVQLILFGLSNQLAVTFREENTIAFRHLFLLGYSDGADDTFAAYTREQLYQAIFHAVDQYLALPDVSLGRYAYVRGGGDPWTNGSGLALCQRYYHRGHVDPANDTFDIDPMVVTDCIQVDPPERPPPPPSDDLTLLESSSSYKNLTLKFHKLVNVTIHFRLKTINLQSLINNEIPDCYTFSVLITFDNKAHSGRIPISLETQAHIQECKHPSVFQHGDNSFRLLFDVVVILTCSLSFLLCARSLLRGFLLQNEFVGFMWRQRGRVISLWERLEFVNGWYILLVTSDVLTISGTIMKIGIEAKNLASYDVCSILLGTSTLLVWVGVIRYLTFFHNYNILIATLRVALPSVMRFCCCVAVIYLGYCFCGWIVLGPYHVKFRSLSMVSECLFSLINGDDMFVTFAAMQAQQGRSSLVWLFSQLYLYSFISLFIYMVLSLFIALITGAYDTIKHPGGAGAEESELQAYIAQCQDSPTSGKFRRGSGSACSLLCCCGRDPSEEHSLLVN
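TRPML1-DL cells, Tet-induced overnight (~16 h, 37 °C) at 1,500 cells/well, were loaded with Ca8 no-wash dye plus quencher for 45-90 min at room temperature. Compounds were pinned during FDSS kinetic reading; agonist 54-4 at EC80 (4 uM final) then added.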
TRPML1 ag – qHTS for Agonists of the Human Mucolipin Transient Receptor Potential 1 (TRPML1); TRPML1-expressing cells, Ca2+ dye fluorescence, FDSS; activation, % (concentration not given with the values); hit rate 0.12% among 410,000; AID 624414, 2012; in the data active = activation above about 50%; inconclusive = mostly about 30% to 49%; also: 0% is about no effect
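In this qHTS format, compounds were pin-transferred onto Ca8-dye-loaded TRPML1-DL cells induced with Tet overnight, and intracellular Ca2+ fluorescence was recorded kinetically for 110 s after a 10 s baseline. A subsequent 4uM final 54-4 (EC80) addition followed by a second 110 s read served as the antagonist phase.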
TRPV1 agonist – HTS Assay for Compounds that Act as Agonists of the Vanilloid Receptor 1. TRPV1-expressing cells, Fluo-8 calcium influx, agonist mode. activation, % at 8.33 µM. hit rate 0.19% among 320,000. AID 540275, 2011; in the data active = activation above about 80%; inconclusive = between about 30% and that limit; also: 0% is about no effect
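Cells expressing TRPV1 were dye-loaded with Fluo-8 and read kinetically: 10 s baseline, 3 min after compound (agonist portion), then 2 min after EC20 capsaicin (allosteric enhancer portion). Calcium-bound dye fluorescence at 480/520 nm.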
TRPV1 potentiator – HTS Assay for Compounds that Act as Potentiators of the Vanilloid Receptor 1 | Transient receptor potential cation channel subfamily V member 1 (Homo sapiens), Q8NER1 | potentiation, % at 8.33 µM | TRPV1-expressing cells, Fluo-8 calcium influx, capsaicin EC20 potentiation | hit rate 0.02% among 320,000; in the data active = potentiation above about 80%; inconclusive = between about 30% and that limit; also: 0% is about no effect
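Fluo-8 calcium influx in TRPV1-expressing cells, kinetic read (ex 480/em 520 nm). Compound added and read 3 min for agonist activity, followed by capsaicin at EC20 final and 2 min further read for enhancement.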
Numbers without * were called inactive; ? = inconclusive; · = not tested or not shown; [ ] = another dose, or the depositor's remark. This is a sample that favours compounds with a hit; in the whole collection about 0.41% have one here.

SMILES	AT treatment	TRPML1 blocker	TRPML1 ag	TRPV1 agonist	TRPV1 potentiator
CCn1c2c(c3cc(OCC(C)C)ccc31)CCCC2=O	32µM*	-4	0	5	-2
COC(CNC(=O)CCc1c(C)nc2c(c(C)nn2-c2ccc(C)cc2)c1C)OC	5%	·	·	82*	-21
CC(=O)OCCn1c2nc(=O)[nH]c(=O)c-2nc2cc(C)c(C)cc21	-4%	-22	117*	122*	-21
O=C(Nc1ccccc1)c1cc(-c2ccccc2Cl)no1	-11%	73	1	85*	-6
COc1cccc(/C=N/n2cnc3c(cnn3-c3ccccc3)c2=O)c1	40µM*	-4	0	3	7
COc1cc2nc(N3CCCN(C)CC3)nc(Nc3ccncc3)c2cc1OC	·	·	0	·	·
CCCCN1C(=O)/C(=C/C=C2\Oc3ccccc3N2CC)SC1=S	-5%[11.5 µM]	5	?	?	26
C[C@@H](NC(=O)OC(C)(C)C)C(=O)NCC1CCC(C(=O)N[C@@H](Cc2ccccc2)C(=O)O)CC1 (some centres undefined)	8%	31	1	5	-14
CCN1CCN(CCCN(Cc2ccco2)C(=S)Nc2cccc(Cl)c2C)CC1	1%	7	-1	1	7
N=c1n(CC(=O)c2ccc(Br)cc2)c2ccccc2n1Cc1ccccc1	22µM*	-6	0	2	0
COC(=O)c1cc(NC(=O)Cc2ccc(OC)c(OC)c2)cc(C(=O)OC)c1	0%	-5	3	?	-31
O=C(C1=NOC(CNc2ncc(C(F)(F)F)cc2Cl)C1)N1CCOCC1 (centres undefined)	3%	-14	-1	121*	-9
CCC(C)Sc1cc(-c2nc3ccccn3c2NC2CCCCC2)ccc1OC (centres undefined)	32µM*	23	1	0	-12
O=C(c1cc(-c2ccc(Cl)cc2)n(-c2ccc(Cl)cc2)n1)N1CCOCC1	2%	11	2	?	-16
CCOC(=O)/C(=C\c1ccc(N2CCC(c3ccccc3)=N2)cc1)C(C)=O	·	1	?	·	·
CCCCCCCOc1ccc(CC(=O)NO)cc1	·	·	-1	·	·
Clc1ccccc1Cn1nnc(-c2ccccc2)n1	22µM*	-21	0	1	1
COc1cc(N(C)C)c(OC)cc1C=O	·	·	0	·	·
CCC(=O)c1ccc2c(c1)OCCO2	10µM*	-11	4	-1	9
COc1cc(/C=C2\SC(=Nc3ccccc3)NC2=O)cc(Cl)c1O	-12%	-18	77*	?	-10
CC1C/C(=C/c2ccncc2)C(=O)/C(=C/c2ccncc2)C1 (centres undefined)	32%	45	0	1	10
CCN1CCN(C2=CC3=CC(=C(C#N)C#N)CCC3CC2)CC1 (centres undefined)	-3%	-7	96*	99*	-21
C(=C\c1ccccc1)/CN1CCN(C(c2ccccc2)c2ccccc2)CC1	12%	-1	8	3	10
COc1cc(OC)c(OC)cc1/C=C/c1ccc2ccccc2n1	·	·	6	·	·
O=C(C[N+]1(CCc2ccccc2)CCOCC1)c1cccc([N+](=O)[O-])c1	·	·	0	·	·
SMILES	AT treatment	TRPML1 blocker	TRPML1 ag	TRPV1 agonist	TRPV1 potentiator
Cc1cccc(CN2Cc3cccc4c3[C@H](C=CC4)CC2=O)c1	·	·	0	·	·
COC(=O)[C@@H](c1ccccc1)N(C)S(=O)(=O)c1cccc(S(=O)(=O)N(C)[C@@H](C(=O)OC)c2ccccc2)c1	4%	-22	74*	-3	17
Cc1ncoc1C(=O)N1CCCC(C(=O)Nc2cccc(-c3ccc(F)cc3)c2)C1 (centres undefined)	-9%	-8	53*	?	-5
O=S(=O)(Nc1cccc2cccnc12)c1ccc(S(=O)(=O)N2CCCC2)cc1	2%	-3	66*	3	-6
Cc1c(Cl)c(C(=O)Nc2nc3ccccc3n2CCN2CCCCC2)nn1C	-1%	·	·	-1	12
c1cc2c3c(c1)CCC[N+]3(C1CCCCC1)CCC2	·	·	0	·	·
